Results published in PubChem BioAssay AID1159580 (chemical genetic matrix, 2015).
Where “and” joins values, the source holds several entries; their conditions need not be identical. Identical values can stand only once. The campaign covered roughly 5,500 compounds. About 2,000 (36%) were called active. Another 18% or so got no clear call; they are omitted. Rule as the data show it: active = normalized growth mostly below about 0.91 (no sharp cut-off); inconclusive = no clear call, values can overlap the other calls; inactive = mostly above about 0.92. This is one part of the list.

Assay: chemical genetic growth profiling, strain panel (AID 1159580);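 also: tested at 20 µM; growth read once vehicle control cultures reached saturation at 30 °C; 1 = growth at the plate median or of vehicle wells; lower values mean less growth of the strain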
Settings: S. cerevisiae deletion strains, growth OD

Measured: normalized growth

Nc1nc2ncc(CNc3ccc(C(=O)N[C@@H](CCC(=O)O)C(=O)O)cc3)nc2c(=O)[nH]1
inactive: locus YAL021C, strain ccr4, hits give low values 0.993 | locus YAL026C, strain drs2, hits give low values 1.01 | locus YAL030W, strain snc1, hits give low values 0.998 | locus YBL061C, strain skt5, hits give low values 1 | locus YBR009C, strain hhf1, hits give low values 1.01 | locus YBR021W, strain FUR4, hits give low values 1.04 | locus YBR023C, strain chs3, hits give low values 0.995 | locus YBR171W, strain sec66, hits give low values 0.996 | locus YBR229C, strain ROT2, hits give low values 0.992 | locus YBR231C, strain swc5, hits give low values 0.996 | locus YBR279W, strain paf1, hits give low values 0.996 | locus YCL011C, strain gbp2, hits give low values 1 | locus YCL016C, strain dcc1, hits give low values 0.998 | locus YCL029C, strain bik1, hits give low values 0.976 | locus YCL061C, strain MRC1, hits give low values 0.998 | locus YCL069W, strain vba3, hits give low values 1 | locus YCR088W, strain abp1, hits give low values 1 | locus YDL005C, strain med2, hits give low values 1 | locus YDL035C, strain GPR1, hits give low values 0.995 | locus YDL040C, strain nat1, hits give low values 0.995 | locus YDL074C, strain BRE1, hits give low values 0.993 | locus YDL101C, strain DUN1, hits give low values 0.996 | locus YDL185W, strain tfp1, hits give low values 0.956 | locus YDL192W, strain arf1, hits give low values 0.976 | locus YDR001C, strain nth1, hits give low values 0.997 | locus YDR069C, strain doa4, hits give low values 0.999 | locus YDR101C, strain arx1, hits give low values 0.982 | locus YDR137W, strain rgp1, hits give low values 1.03 | locus YDR159W, strain sac3, hits give low values 1.01 | locus YDR162C, strain NBP2, hits give low values 1.02 | locus YDR195W, strain ref2 0.993 | locus YDR297W, strain sur2, hits give low values 0.997 | locus YDR318W, strain mcm21, hits give low values 0.99 | locus YDR334W, strain swr1, hits give low values 1 | locus YDR335W, strain msn5, hits give low values 0.997 | locus YDR388W, hits give low values 0.976 | locus YDR392W, strain spt3, hits give low values 0.941 | locus YDR502C, strain sam2, hits give low values 0.986 | locus YEL003W, strain gim4, hits give low values 1.01 | locus YEL037C, strain rad23, hits give low values 1 | locus YEL061C, strain CIN8 (second series), hits give low values 1 | locus YEL061C, strain CIN8, hits give low values 0.988 | locus YER015W, strain faa2, hits give low values 1 | locus YER016W, strain bim1, hits give low values 1.01 | locus YER110C, hits give low values 0.952 | locus YER111C, strain swi4, hits give low values 0.985 | locus YER155C, strain BEM2 (second series), hits give low values 1.01 | locus YER155C, strain BEM2, hits give low values 0.986 | locus YER167W, strain BCK2, hits give low values 0.99 | locus YFR010W, strain ubp6, hits give low values 1.01 | locus YGL078C, strain dbp3, hits give low values 0.998 | locus YGL086W, strain mad1, hits give low values 0.968 | locus YGL167C, strain pmr1, hits give low values 1 | locus YGL173C, strain kem1, hits give low values 0.996 | locus YGL227W, strain vid30, hits give low values 0.993 | locus YGL240W, strain doc1, hits give low values 1.02 | locus YGL248W, strain PDE1, hits give low values 1.01 | locus YGL253W, strain hxk2, hits give low values 0.993 | locus YGR078C, strain PAC10, hits give low values 1.03 | locus YGR135W, strain pre9, hits give low values 1 | locus YGR252W, strain gcn5, hits give low values 1.21 | locus YHR013C, strain ard1, hits give low values 1 | locus YHR027C, strain rpn1, hits give low values 1 | locus YHR030C, strain SLT2, hits give low values 0.971 and 1.02 | locus YHR079C, strain IRE1 (second series), hits give low values 0.972 | locus YHR079C, strain IRE1, hits give low values 1.03 | locus YHR094C, strain hxt1, hits give low values 0.989 | locus YHR129C, strain ARP1, hits give low values 0.99 | locus YHR142W, strain chs7, hits give low values 0.989 | locus YHR200W, strain rpn10, hits give low values 0.985 | locus YIL066C, strain RNR3, hits give low values 1 | locus YIL073C, strain SPO22, hits give low values 0.922 | locus YIL125W, strain kgd1, hits give low values 0.94 | locus YIR030C, strain dcg1, hits give low values 0.985 | locus YJL092W, strain hpr5, hits give low values 0.995 | locus YJL095W, strain BCK1 (second series), hits give low values 0.992 | locus YJL095W, strain BCK1, hits give low values 1.05 and 1.02 | locus YJL115W, strain asf1, hits give low values 1 | locus YJL129C, strain trk1, hits give low values 0.993 | locus YJL134W, strain LCB3, hits give low values 0.979 | locus YJL154C, strain vps35, hits give low values 1 | locus YJL164C, strain tpk1, hits give low values 0.994 | locus YJL166W, strain qcr8, hits give low values 0.995 | locus YJL168C, strain set2, hits give low values 1.01 | locus YJL187C, strain SWE1 (second series), hits give low values 1.01 | locus YJL187C, strain SWE1, hits give low values 0.999 | locus YJR043C, strain POL32, hits give low values 1.01 | locus YJR066W, strain TOR1, hits give low values 0.959 | locus YKL009W, strain mrt4, hits give low values 0.954 | locus YKL068W, hits give low values 0.98 | locus YKL085W, strain MDH1 (second series), hits give low values 0.981 | locus YKL085W, strain MDH1, hits give low values 0.981 | locus YKL160W, strain elf1, hits give low values 0.987 | locus YKL190W, strain CNB1, hits give low values 0.985 | locus YKR001C, strain vps1, hits give low values 0.975 | locus YKR026C, strain gcn3, hits give low values 1 | locus YKR091W, strain srl3, hits give low values 1 | locus YLL001W, strain dnm1, hits give low values 0.967 | locus YLL026W, hits give low values 0.997 | locus YLL041C, strain sdh2, hits give low values 0.998 | locus YLR027C, strain aat2, hits give low values 1 | locus YLR039C, strain RIC1, hits give low values 0.987 | locus YLR058C, strain SHM2, hits give low values 0.991 | locus YLR102C, strain apc9, hits give low values 0.957 | locus YLR113W, strain HOG1, hits give low values 1.02 | locus YLR221C, strain rsa3, hits give low values 0.995 | locus YLR258W, strain gsy2, hits give low values 0.998 | locus YLR262C, strain YPT6 (second series), hits give low values 0.998 | locus YLR262C, strain YPT6, hits give low values 1 | locus YLR268W, strain sec22, hits give low values 0.963 | locus YLR320W, strain mms22, hits give low values 0.992 | locus YLR330W, strain CHS5, hits give low values 0.979 | locus YLR342W, strain FKS1 (second series), hits give low values 1.01 | locus YLR342W, strain FKS1, hits give low values 0.995 | locus YLR357W, strain rsc2, hits give low values 1.01 | locus YLR370C, strain arc18, hits give low values 0.994 | locus YLR371W, strain rom2, hits give low values 0.98 | locus YLR384C, strain iki3, hits give low values 1.01 | locus YLR418C, strain cdc73, hits give low values 1.04 | locus YML016C, strain PPZ1, hits give low values 0.989 | locus YML032C, strain rad52, hits give low values 0.985 | locus YML120C, strain ndi1, hits give low values 0.995 | locus YML124C, strain tub3, hits give low values 0.991 | locus YMR058W, strain fet3, hits give low values 1 | locus YMR078C, strain ctf18, hits give low values 0.982 | locus YMR125W, strain sto1, hits give low values 0.993 | locus YMR129W, hits give low values 1 | locus YMR205C, strain PFK2, hits give low values 0.992 | locus YMR223W, strain ubp8, hits give low values 0.998 | locus YMR231W, strain pep5, hits give low values 1 | locus YMR263W, strain SAP30, hits give low values 0.995 | locus YMR307W, strain GAS1, hits give low values 1.19 | locus YNL067W, strain RPL9B, hits give low values 1.02 | locus YNL071W, strain lat1, hits give low values 1 | locus YNL153C, strain GIM3, hits give low values 1.03 | locus YNL183C, strain NPR1, hits give low values 0.947 | locus YNL209W, strain ssb2, hits give low values 0.998 | locus YNL233W, strain BNI4, hits give low values 1.03 | locus YNL248C, strain rpa49, hits give low values 0.994 | locus YNL250W, strain rad50, hits give low values 0.981 | locus YNL271C, strain bni1, hits give low values 0.997 | locus YNL298W, strain CLA4, hits give low values 0.989 | locus YNL307C, strain MCK1, hits give low values 0.98 | locus YNL322C, strain KRE1 (second series), hits give low values 0.998 | locus YNL322C, strain KRE1, hits give low values 0.987 | locus YNR049C, strain mso1, hits give low values 0.999 | locus YNR052C, strain pop2, hits give low values 0.994 | locus YOL012C, strain htz1 0.994 | locus YOL147C, strain pex11, hits give low values 0.985 | locus YOR001W, strain rrp6, hits give low values 0.984 | locus YOR061W, strain CKA2, hits give low values 0.99 | locus YOR069W, strain VPS5, hits give low values 0.981 | locus YOR070C, strain gyp1, hits give low values 0.996 | locus YOR080W, strain dia2, hits give low values 1 | locus YOR083W, strain WHI5, hits give low values 0.985 | locus YOR106W, strain vam3, hits give low values 1.02 | locus YOR136W, strain idh2, hits give low values 0.987 | locus YOR144C, strain elg1, hits give low values 0.987 | locus YOR184W, strain ser1, hits give low values 0.963 | locus YOR231W, strain MKK1, hits give low values 1.03 | locus YOR265W, strain rbl2, hits give low values 1.01 | locus YOR270C, strain vph1, hits give low values 0.99 | locus YOR290C, strain snf2, hits give low values 1.02 | locus YOR316C, strain cot1, hits give low values 0.988 | locus YPL051W, strain arl3, hits give low values 0.997 | locus YPL078C, strain atp4, hits give low values 0.996 | locus YPL106C, strain sse1, hits give low values 0.963 | locus YPL240C, strain hsp82, hits give low values 0.985 | locus YPL256C, strain CLN2, hits give low values 1.02 | locus YPR119W, strain clb2, hits give low values 0.976 | locus YPR141C, strain kar3, hits give low values 0.979 | locus YPR163C, strain tif3, hits give low values 0.993 | locus YPR167C, strain met16, hits give low values 0.97 | strain wtn01, hits give low values 0.971
